Growth inhibition data for 6 molecules are collected here from PubChem BioAssay (NCI).

The nature of experiment [1]: NCI Yeast Anticancer Drug Screen. Data for the rad50 strain (AID 155).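 Note: 0% = growth of vehicle-only cultures of the same strain.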 Particulars: S. cerevisiae rad50 strain growth inhibition, active compounds read high. In a few lines: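 DNA repair mutant yeast, compound exposure, growth read-out; inhibition is taken relative to vehicle.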
Experiment [2] in a line: NCI Yeast Anticancer Drug Screen. Data for the mec2-1 strain (AID 157). Particulars: S. cerevisiae mec2-1 strain, active compounds read high. The essentials:
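Strain: mec2-1 (DNA repair/cell cycle alteration). Compound exposure, then growth measured; inhibition expressed relative to vehicle.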

Experiment [3] is described as follows: NCI Yeast Anticancer Drug Screen. Data for the sgs1 mgt1 strain (AID 161).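 Note: 0% = growth of cultures given vehicle only.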 The conditions noted are these: S. cerevisiae sgs1 mgt1 strain, active compounds read high. In a few lines: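 Genetically altered yeast, compound exposure, growth inhibition relative to vehicle.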
Experiment [4] can be described thus: NCI Yeast Anticancer Drug Screen. Data for the cln2 rad14 strain (AID 165).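 Note: 0% = growth equal to vehicle treated cultures.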 The conditions noted are these: S. cerevisiae cln2 rad14 strain, active compounds read high. The essentials: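 Compounds are applied to the cln2 rad14 yeast strain, and growth is then compared with that of vehicle-treated cultures to give inhibition.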
A short description of experiment [5]: NCI Yeast Anticancer Drug Screen. Data for the bub3 strain (AID 167). The conditions noted are these: S. cerevisiae bub3 mutant strain, active compounds read high. The essentials: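 In this screen, a yeast mutant lacking normal mitotic checkpoint function is challenged with compound. Relative growth versus vehicle gives the inhibition value.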
Experiment [6] in a line: NCI Yeast Anticancer Drug Screen. Data for the mlh1 rad18 strain (AID 175). Particulars: S. cerevisiae mlh1 rad18 strain growth inhibition, active compounds read high. In a few lines:
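Read-out is yeast growth inhibition, calculated against vehicle-only controls. The compound was applied to a strain engineered with DNA damage repair alterations.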

Where [7] appears, read: at 5.0 µM (retest, dose inferred, filed as 0.5).
The mark [8] stands for this setting: at 50.0 µM (retest, dose inferred, filed as 5.0).

About 79,000 compounds went through this panel and 15% of them were active in at least one assay; those are over-represented in the sample as a whole. Unmarked numbers belong to inactive results. Calls of active or inactive are those of the source. Cut-off read from the data, not from the text of the source: active = growth inhibition above about 70%; inactive = the rest.

With `COCCN1C(=O)C2c3[nH]c4ccccc4c3C3CCC(C(C)(C)C)CC3C2C1=O` (stereo not drawn), the growth inhibition in experiment [1] (setting [7]) is -2%; in experiment [1] (setting [8]) it was 98% (active); in experiment [1] (at 50.0 µM), 93.8% (active); in experiment [2] (setting [7]), -1%; in experiment [2] (setting [8]), 98% (active); in experiment [2] (at 50.0 µM), 96% (active). For the same molecule, the growth inhibition in experiment [3] (setting [7]) was -7%; in experiment [3] (setting [8]), 98% (active); in experiment [3] (at 50.0 µM), 88.7% (active); in experiment [4] (setting [7]), -21%; in experiment [4] (setting [8]), 96% (active); in experiment [4] (at 50.0 µM), 95.6% (active). The growth inhibition in experiment [5] (setting [7]) is -4%; in experiment [5] (setting [8]), 94% (active); in experiment [5] (at 50.0 µM) it was 94.2% (active); in experiment [6] (setting [7]), 4%; in experiment [6] (setting [8]), 98% (active); in experiment [6] (at 50.0 µM), 94.5% (active).
Take `Cc1ccc(O)c2c(NCCCCCCNc3cc(C)[n+](C)c4c(C)ccc(O)c34)cc(C)[n+](C)c12`: the growth inhibition in experiment [1] (setting [7]) is -1%; in experiment [1] (setting [8]) it was 87% (active); in experiment [1] (at 50.0 µM), 89% (active); in experiment [2] (setting [7]), 0%; in experiment [2] (setting [8]), 76% (active); in experiment [2] (at 50.0 µM), 90.4% (active). In addition, the growth inhibition was -1% in experiment [3] (setting [7]); 71% (active) in experiment [3] (setting [8]); 92.7% (active) in experiment [3] (at 50.0 µM); 5% in experiment [4] (setting [7]); 60% in experiment [4] (setting [8]); 72.7% (active) in experiment [4] (at 50.0 µM). Moreover, the growth inhibition in experiment [5] (setting [7]) is -6%; in experiment [5] (setting [8]), 76% (active); in experiment [5] (at 50.0 µM), 77.5% (active); in experiment [6] (setting [7]), -2%; in experiment [6] (setting [8]), 84% (active); in experiment [6] (at 50.0 µM), 90.2% (active).
For the molecule `COC1/C=C/OC2(C)Oc3c(C)c(OC(C)=O)c4c(c3C2=O)C(=O)C=C(NC(=O)/C(C)=C\C=C\C(C)C(O)C(C)C(O)C(C)C(OC(C)=O)C1C)C4=O` (stereo not drawn), the growth inhibition in experiment [1] (setting [7]) was 6%; in experiment [1] (setting [8]) it was 70% (active); in experiment [1] (at 50.0 µM) it was 53.4%; in experiment [2] (setting [7]), -44%; in experiment [2] (setting [8]), 87% (active); in experiment [2] (at 50.0 µM) it was 50%. In addition, the growth inhibition is 1% in experiment [3] (setting [7]); 52% in experiment [3] (setting [8]); 6% in experiment [3] (at 50.0 µM); 3% in experiment [4] (setting [7]); 96% (active) in experiment [4] (setting [8]); 69.8% in experiment [4] (at 50.0 µM). The growth inhibition in experiment [5] (setting [7]) is 0%; in experiment [5] (setting [8]), 85% (active); in experiment [5] (at 50.0 µM), 42.6%; in experiment [6] (setting [7]), 5%; in experiment [6] (setting [8]) it was 90% (active); in experiment [6] (at 50.0 µM), 46.5%.
On to `CCC[CH2][Ge]([CH2]CCC)([CH2]CCC)[O]C(C)=O`, for which the growth inhibition in experiment [1] (setting [7]) is 2%; in experiment [1] (setting [8]), 9%; in experiment [1] (at 50.0 µM) it was 54.1%; in experiment [2] (setting [7]), 0%; in experiment [2] (setting [8]), 19%; in experiment [2] (at 50.0 µM) it was 27.3%. For the same molecule, the growth inhibition was 4% in experiment [3] (setting [7]); 21% in experiment [3] (setting [8]); 61.8% in experiment [3] (at 50.0 µM); 1% in experiment [4] (setting [7]); -1% in experiment [4] (setting [8]); 70.8% (active) in experiment [4] (at 50.0 µM). Also, the growth inhibition is -2% in experiment [5] (setting [7]); 6% in experiment [5] (setting [8]); 19.2% in experiment [5] (at 50.0 µM); 2% in experiment [6] (setting [7]); 11% in experiment [6] (setting [8]); 52.8% in experiment [6] (at 50.0 µM).
Turning to `O=C(O)Cc1nc2ccccc2[nH]1`, the growth inhibition in experiment [1] (setting [7]) was 1%; in experiment [1] (setting [8]), 95% (active); in experiment [1] (at 50.0 µM), 25.9%; in experiment [2] (setting [7]), 9%; in experiment [2] (setting [8]) it was 70% (active); in experiment [2] (at 50.0 µM) it was 51.2%. The growth inhibition in experiment [3] (setting [7]) was 14%; in experiment [3] (setting [8]) it was 99% (active); in experiment [3] (at 50.0 µM) it was 2.85%; in experiment [4] (setting [7]), 0%; in experiment [4] (setting [8]), 34%; in experiment [4] (at 50.0 µM), 14.8%. In addition, the growth inhibition in experiment [5] (setting [7]) is 1%; in experiment [5] (setting [8]), 98% (active); in experiment [5] (at 50.0 µM) it was -3.2%; in experiment [6] (setting [7]), 2%; in experiment [6] (setting [8]) it was 99% (active); in experiment [6] (at 50.0 µM), 3.05%.
With `COc1ccc(Cc2ccc(N)cc2)cc1`, the growth inhibition in experiment [1] (setting [7]) is -149%; in experiment [1] (setting [8]), 78% (active); in experiment [1] (at 50.0 µM), 92.2% (active); in experiment [2] (setting [7]), -52%; in experiment [2] (setting [8]) it was 68%; in experiment [2] (at 50.0 µM), 86.7% (active). Moreover, the growth inhibition in experiment [3] (setting [7]) was -68%; in experiment [3] (setting [8]), 85% (active); in experiment [3] (at 50.0 µM), 89.5% (active); in experiment [4] (setting [7]), -61%; in experiment [4] (setting [8]) it was 91% (active); in experiment [4] (at 50.0 µM), 87.8% (active). Moreover, the growth inhibition in experiment [5] (setting [7]) was -66%; in experiment [5] (setting [8]), 76% (active); in experiment [5] (at 50.0 µM) it was 91.1% (active); in experiment [6] (setting [7]), -132%; in experiment [6] (setting [8]), 86% (active); in experiment [6] (at 50.0 µM), 96.8% (active).
